High-throughput results: PubChem, National Center for Advancing Translational Sciences (NCATS)
TSHR antag – blocks TSH signaling through the human TSH receptor; AID 504810; actives 0.2% (n = 330,000); P16473; activity change, negative = inhibition, % at 11.5 µM; TSHR-expressing cells, TSH-stimulated cAMP HTRF, 2 h; hits give low values;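 active means activity change below a set negative limit, meaning inhibition stronger than a set level, cut at about -70% in these data; inconclusive means activity change between two set negative limits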; further: on the % scale 0 is the no-effect control and ±100 the full control effect
Target sequence (P16473 whole entry, looked up): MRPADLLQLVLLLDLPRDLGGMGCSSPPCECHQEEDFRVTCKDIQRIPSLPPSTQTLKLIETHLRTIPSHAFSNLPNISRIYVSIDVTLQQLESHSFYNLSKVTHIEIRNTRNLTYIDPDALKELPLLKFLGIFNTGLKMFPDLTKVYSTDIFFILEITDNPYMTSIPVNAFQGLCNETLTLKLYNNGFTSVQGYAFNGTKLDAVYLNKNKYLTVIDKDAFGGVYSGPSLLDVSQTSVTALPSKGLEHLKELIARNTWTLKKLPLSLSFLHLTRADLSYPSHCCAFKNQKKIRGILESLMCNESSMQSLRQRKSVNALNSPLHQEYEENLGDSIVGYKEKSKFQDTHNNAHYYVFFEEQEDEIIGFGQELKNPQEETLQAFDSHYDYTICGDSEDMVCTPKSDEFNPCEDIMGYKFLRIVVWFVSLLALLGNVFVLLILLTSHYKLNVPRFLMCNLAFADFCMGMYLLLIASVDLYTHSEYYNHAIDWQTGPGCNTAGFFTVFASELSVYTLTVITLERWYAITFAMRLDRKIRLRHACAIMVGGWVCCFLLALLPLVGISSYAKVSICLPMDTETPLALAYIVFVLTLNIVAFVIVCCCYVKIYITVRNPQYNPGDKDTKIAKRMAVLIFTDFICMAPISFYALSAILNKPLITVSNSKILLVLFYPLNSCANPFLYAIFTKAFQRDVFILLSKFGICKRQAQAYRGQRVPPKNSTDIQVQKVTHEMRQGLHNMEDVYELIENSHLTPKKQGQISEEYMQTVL
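Freshly harvested TSHR cells receive pin-tooled compound, then EC80 TSH at 4nM final. After 2 hours at 37 deg C, antibody in lysis buffer and cAMP-d2 are added; 30 minutes at ambient temperature precede the HTRF read.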
MmCpn inh – M. maripaludis TRiC chaperonin inhibition | purified Mm-Cpn ATPase, ADP Transcreener TR-FRET | Potency, µM (doses to about 76.9 µM), for the others: at the highest dose activity, negative = inhibition, hits mostly inhibitors | actives 0.031% (n = 330,000) | AID 504842; further: potency means the concentration at half of the fitted maximal effect; on the % scale 0 is the no-effect control and ±100 the full control effect; nearly all actives have a fitted effect of over 80% in size
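ATP (10 uM final) was added to archaeal chaperonin (25 nM final) after 10 min exposure to test compound at 37°C; after 30 min further incubation, ADP was detected by competitive TR-FRET.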
B2AR arrestin – recruits beta-arrestin to the human beta2-adrenergic receptor; P07550; beta-arrestin recruitment to beta2AR, cell-based reporter; Potency, µM (top dose mostly 46.1 µM), for inactives: at the top dose activation, usual class: activators; actives 0.02% (n = 330,000); AID 492947;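 further: potency means the concentration at half of the fitted maximal effect; 0% = DMSO controls and full agonism = EC100 isoproterenol or metaproterenol; nearly all actives have a fitted effect of over 65% in size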
TCR activator – activators of T cell receptors; 330,000 tested, under 10 active; Potency, µM (top dose mostly 9.22 µM), inactives show at the highest dose activation of IL-2 secretion, actives largely listed as activators; primary human leukocytes, anti-CD3, IL-2 HTRF, 48 h; AID 504894; further: % of control where 0% means no effect
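IL-2 release read by HTRF sandwich (Eu cryptate donor, d2 acceptor, 665 nm emission) after 48 hr exposure of primary human leukocytes to compound together with anti-CD3 beads in the absence of co-stimulatory signals.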
CCT modulator – modulators of cytosolic chaperonin (CCT/TRiC) activity; purified chaperonin ATPase assay, HTRF ADP detection, 30 min; activity change, % (concentration not given with the values), hits read low; AID 651819; actives 0.3% (n = 360,000); in the data active means activity change below about -30%; further: on the % scale 0 is the no-effect control and ±100 the full control effect
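ATPase activity: ADP formed was measured by HTRF Transcreener (665/615 nm ratio) after 30 min at 37 deg C with 10 uM ATP. Compounds screened at one 76 uM concentration against 40 or 20 nM TRiC in Tris pH 7.4/KCl/MgCl2/DTT buffer.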
The depositor's hits bear a star; ? = inconclusive; / = not tested or not shown; ! = not active in a repeat; [ ] = another dose, or the depositor's remark. Sampled rows, rich in hits. Any-hit rate of the full collection: about 0.5%. Unless noted, the call rests on the fitted dose curve; in most records, active means well fitted curve in the direction sought with a large enough effect; inconclusive means small, poorly fitted or top-dose-only effect, or another doubt; inactive means no such curve, though single readings can be large; an effect the other way counts as inactive or inconclusive.

SMILES | TSHR antag | MmCpn inh | B2AR arrestin | TCR activator | CCT modulator
CCOc1ccc(N2CC(C(=O)NCC(=O)Nc3ccc(F)c(F)c3F)CC2=O)cc1 (configuration not stated) | 21 | -2% | 0% | 2% | -55*
O=C(COc1ccccc1)NCC1COc2ccccc2O1 (configuration not stated) | 5 | 1% | -1% | -7% | -2
Cn1c(N/N=C/c2cccs2)cc(=O)n(C)c1=O | 0 | -3% | 0% | -2% | 1
C=C(C)Cn1c(N(CCO)Cc2ccccc2)nc2c1c(=O)[nH]c(=O)n2C | 4 | 0% | -2% | -2% | -2
Cc1ccc(S(=O)(=O)N2CCN(c3cc4c(cc3[N+](=O)[O-])n(C)c(=O)n4C)CC2)cc1 | -20 | 2% | 0% | / | -54*
NC(=O)c1cc2ccccc2o/c1=N\NC(=O)c1ccncc1 | 17 | -1% | 0% | 0% | -1
Nc1nc2nc(-c3ccccc3)cc(C(F)(F)F)c2s1 | -99* | 1% | 0% | 4% | -1
O=C(CCc1c[nH]c2ccccc12)NCc1ccc2c(c1)OCO2 | 21 | 1% | -1% | -1% | 1
O=C(C1CCC(CNc2nc(=S)[nH]c3ccccc23)CC1)N1CCN(c2ccc(F)cc2)CC1 (configuration not stated) | -4 | -6% | 0% | -1% | -36*
CC(C)N(C(=O)[C@H]1C[C@H](CC(=O)NC(C)(C)C)C(=O)N2CCc3c([nH]c4cc(-c5ccco5)ccc34)[C@]12C)C(C)C | 1 | -2% | 0% | 2%[46.1 µM] | -41*
OC[C@H]1O[C@@H](Oc2cc(O)cc(/C=C/c3ccc(O)cc3)c2)[C@H](O)[C@@H](O)[C@@H]1O | 3 | 1% | 3% | / | /
O=[N+]([O-])c1ccc(/C=N\N2CCN(Cc3ccccc3Cl)CC2)cc1 | / | / | / | / | -1
CC(C)(C)C(=O)Nc1ccc(S(=O)(=O)Nc2ccccn2)cc1 | 2 | 0% | 0% | 5% | 1
CCN(CC)S(=O)(=O)c1ccc(C(=O)NC(=S)N2CCN(c3ccccc3O)CC2)cc1 | / | / | / | / | -52*
Cc1cc(Cl)ccc1OCC(=O)NNC(=O)c1ccco1 | 5 | 2% | 0% | -4% | -39*
O=C(NCCc1ccccc1)C1CC(=O)N(C2CCCCC2)C1 (configuration not stated) | -8 | -2% | 0% | -5% | -1
O=C(Cc1ccccc1)Nc1ccc(Cl)cn1 | 18 | 0% | -1% | -3% | 2
CC(=O)c1cccc(NC(=O)c2sc3nc4n(c(=O)c3c2C)CCCC4)c1 | -132* | 0% | 0% | 5% | -1
CC1Cc2ccccc2N1C(=O)Cn1cc([N+](=O)[O-])ccc1=O (configuration not stated) | 1 | 0% | 0% | 3% | -3
Cn1c(SCc2cccc([N+](=O)[O-])c2)nc2ccccc2c1=O | -44 | 0% | 0% | -5% | -39*
Cc1nc2nc(-c3ccccc3)nn2c(C)c1Cl | / | / | / | 0% | -2
CCCC(=O)Nc1ccccc1NC(C)=O | 5 | 2% | 0% | 11% | -31*
CCc1cc2ccc(OC)cc2nc1SCC(=O)NNC(=O)c1ccco1 | -7 | 1% | -1% | 1% | -1
COC(=O)CN1C(=O)COc2ccc(S(=O)(=O)N3CCCCC3)cc21 | / | / | / | / | -7
O=C(c1ccc(-c2ccc(Cl)cc2Cl)o1)N1CCOCC1 | 0 | ? | -1% | -1% | 0
SMILES | TSHR antag | MmCpn inh | B2AR arrestin | TCR activator | CCT modulator
CC1(C)CC(=O)C2=C(C1)N1C(=C(C#N)C2c2ccc(Cl)cc2)N=C(N)c2ccccc21 (configuration not stated) | -33 | -2% | -1% | -3% | -36*
Cc1c(Cl)sn(-c2ccc(Cl)cc2)c1=O | -88* | 2% | -2% | 7% | -19
Cc1c(Cl)cccc1NC(=S)NNc1ncc(C(F)(F)F)cc1Cl | -5 | -1% | 0% | 9% | -10
COc1ccc(C)cc1NC1=C(Cl)C(=O)N(C2CCCCC2)C1=O | -1 | 1% | 0% | 3% | -3
O=C(NCCOC(=O)c1ccc(C(=O)OCCNC(=O)c2cccnc2)s1)c1cccnc1 | -5 | 0% | -1% | 3% | -56*
O=NN(CCF)C(=O)NC1CCS(=O)(=O)CC1 | / | / | / | / | 0
COc1ccc(C(=O)NCCc2ccc(C(F)(F)F)cc2)cc1S(=O)(=O)N1CCOCC1 | -5 | -2% | 0% | 4% | -1
O=C(Nc1cccc(C(F)(F)F)c1)c1csc(-c2ccncc2)n1 | 4 | 1% | 0% | -1% | -3
COc1ccc(C(=O)N=C2SC3CS(=O)(=O)CC3N2c2ccc(N(C)C)cc2)cc1OC (configuration not stated) | -2 | 0% | 0% | 0% | -60*
COc1ccccc1NS(=O)(=O)c1ccc(-c2cnc(C3CC3)o2)cc1 | 22 | 1% | -1% | 4% | -77*
CCOc1ccc2oc(C(=O)OCC(=O)N3C(C)CCCC3C)c(C)c2c1 (configuration not stated) | -79* | -11% | 0% | -5% | 0
O=C(Nc1ccc2c(c1)CCC2)c1cc(S(=O)(=O)Nc2ccc(F)cc2)c(Cl)cc1Cl | -76* | -3% | -2% | -2%[46.1 µM] | 1
NC(=O)c1cc2ccccc2o/c1=N/NC(=O)c1cccc(Cl)c1 | -79* | -3% | -1% | -5% | -1
O=C(Nc1ccc2c(c1)OCO2)c1cc(-c2cccnc2)nc2ccccc12 | -7 | -1% | 0% | / | -7
COc1ccc(C=C(C#N)c2ccc(OC)cc2)cc1 | / | / | / | -1% | -8
COc1ccc(NC(=O)CN2CCN(c3ccc(C)cc3C)CC2)cc1 | -14 | 0% | -1% | / | -55*
COc1ccc(Cl)cc1C(=O)OCC(=O)NC(=O)c1cccn1C | -4 | -3% | -1% | 0% | -1
Cc1ccc2c(c1)S(=O)(=O)c1ccc3ccccc3c1N2 | / | / | / | -1% | -37*
COC(=O)[C@@H](NC(=O)c1cc(COc2cncc(Cl)c2)on1)c1ccccc1 | 32 | -5% | 0% | 9% | 3
COC(=O)c1ccc(C(=O)OC)c(NC(=O)CSc2cccc[n+]2[O-])c1 | 1 | 0% | 5µM* | 4% | 1
O=C(Nc1nc(-c2ccc3ccccc3c2)cs1)C1CCN(S(=O)(=O)c2cccs2)CC1 | -10 | -7% | -1% | 10%[46.1 µM] | -51*
CCOC(=O)C1=C(c2ccccc2)Nc2ncnn2C1c1cccc(O)c1 (configuration not stated) | 6 | 0% | -1% | 9% | -2
CC(C)S(=O)(=O)C1=NSC2=NC(=O)/C(=C\c3ccc(-c4ccccc4)o3)C(=N)N21 | -86* | -1% | 3% | 2%[46.1 µM] | 1
Cc1ccc(S(=O)(=O)N2CCCC(C(=O)O)C2)s1 (configuration not stated) | 11 | 0% | 0% | -3% | -94*
CC(N)=Nc1ccc([N+](=O)[O-])cc1 | 3 | -6% | -1% | 0%[46.1 µM] | 0
